MCF10A rereplic = inducers of DNA re-replication in MCF 10A breast cells; MCF 10A DNA re-replication, Hoechst nuclear intensity, 48 h; Potency, µM (doses to about 46.1 µM), inactives show at the highest dose activity, positive = re-replication, hits mostly activators; hit rate 2.9% among 350,000; AID 624296; further: % of control where 0% means no effect; nearly all actives have a fitted effect of over 50% in size
SW480 rerep = inducers of DNA re-replication in SW480 colon cancer cells; SW480 DNA re-replication, Hoechst DNA content imaging, 48 h; AID 624297; Potency, µM (top dose mostly 46.1 µM), for the others: top-dose re-replication activation, actives largely listed as activators; hit rate 1.8% among 340,000; further: % of control where 0% means no effect; nearly all actives have a fitted effect of over 55% in size
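Image-based DNA-content assay: after two days of treatment, nuclei were labelled with the DNA dye Hoechst and imaged, and hits were compounds raising the count of nuclei showing high fluorescence intensity.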
KB-3-1 tox = kills parental KB-3-1 adenocarcinoma cells; KB-3-1 viability, CellTiter-Glo ATP luminescence, 72 h; Potency, µM (doses to about 46.1 µM), actives largely listed as cytotoxic; hit rate 1.4% among 400,000; AID 1347075; further: on the % scale 0 is the no-effect control and ±100 the full control effect; nearly all actives have a fitted effect of over 60% in size
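Viability of parental KB-3-1 cells, measured by CellTiter-Glo luminescence, followed a 72 h incubation at 37 °C with pinned compounds in phenol-red-free DMEM containing 10% FBS.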
PINK1 expr mod = changes PINK1 expression; Potency, µM (top dose mostly 76.6 µM), for the others: top-dose activation (PINK1 increase), hits mostly activators; AID 624263; hit rate 0.2% among 410,000; PINK1 immunofluorescence, high-content cytometry, 24 h; active means well fitted activation curve with a large enough effect; inconclusive means small, poorly fitted or top-dose-only effect; cell line not stated here; further: % of control where 0% means no effect; nearly all actives have a fitted effect of over 65% in size
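Measures PINK1 amount and localization on or inside mitochondria by immunofluorescence. Stable cells get compounds at 5 concentrations for 24 hours before fixation and staining; CCCP controls included.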
KB-V1 cytotox = KB-V1 MDR subline cytotoxicity; hit rate 3.4% among 400,000; KB-V1 MDR cells viability, CellTiter-Glo, 72 h; AID 1347076; Potency, µM (highest dose often 46.1 µM), hits mostly cytotoxic; further: on the % scale 0 is the no-effect control and ±100 the full control effect; nearly all actives have a fitted effect of over 60% in size
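Cytotoxicity via CellTiter-Glo luminescence after 72 h compound exposure at 37 degrees C. Cells: drug-selected KB-V1 line, DMEM phenol-red free plus 10% FBS. Compounds tested at multiple concentrations; normalized data fitted to concentration-effect curves.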
Numbers without * were called inactive; [ ] = another dose, or the depositor's remark. The list is not random: actives were taken first. Their share in the collection is about 6.7%. Unless noted, the call rests on the fitted dose curve; in most records, active means well fitted curve in the direction sought with a large enough effect; inconclusive means small, poorly fitted or top-dose-only effect, or another doubt; inactive means no such curve, though single readings can be large; an effect the other way counts as inactive or inconclusive. Potency means the concentration at half of the fitted maximal effect.

Results for CCOC(=O)Nc1ccc2c(c1)N(C(=O)OC)c1ccccc1CC2 ?
MCF10A rereplic: inconclusive; SW480 rerep: inconclusive; KB-3-1 tox: inconclusive; PINK1 expr mod: 2%; KB-V1 cytotox: 5.8µM*

Results for CC(=O)Nc1sc2c(c1-c1nc3ccccc3s1)CN(C(C)C)CC2 ?
MCF10A rereplic: inconclusive; SW480 rerep: 2.6µM*; KB-3-1 tox: inconclusive; PINK1 expr mod: -1%; KB-V1 cytotox: inconclusive

How did Cc1cccn2c(=O)c3cc(C(=O)NCCN4CCOCC4)n(C)c3nc12 do in these assays?
MCF10A rereplic: inconclusive; SW480 rerep: inconclusive; KB-3-1 tox: inactive; PINK1 expr mod: 2%; KB-V1 cytotox: inconclusive

How did Cc1ccc(C(=O)NC(=S)NNC(=O)c2ccccc2O)cc1 do in these assays?
MCF10A rereplic: inconclusive; SW480 rerep: -2%; KB-3-1 tox: inactive; PINK1 expr mod: -3%; KB-V1 cytotox: inactive

How did Cc1cccc(NC(=S)NCC(C)CSc2ccc(Cl)cc2)c1 (centres undefined) do in these assays?
MCF10A rereplic: 18µM*; SW480 rerep: inconclusive; KB-3-1 tox: inconclusive; PINK1 expr mod: inconclusive; KB-V1 cytotox: inconclusive

Results for CCc1nnc(NC(=O)c2cnccn2)s1 ?
MCF10A rereplic: 18µM*; SW480 rerep: 0%; KB-3-1 tox: inactive; PINK1 expr mod: 2%; KB-V1 cytotox: inactive

How did CCOc1ccccc1CN(Cc1ccco1)S(=O)(=O)c1ccc(-n2cnnn2)c(OC)c1 do in these assays?
MCF10A rereplic: inconclusive; SW480 rerep: 8.2µM*; KB-3-1 tox: inconclusive; PINK1 expr mod: 0%[38.3 µM]; KB-V1 cytotox: inconclusive

How did CCOc1ccc(S(=O)(=O)N(C)C)cc1-c1nc2c(C(C)(C)C)nn(C)c2c(=O)[nH]1 do in these assays?
MCF10A rereplic: inconclusive; SW480 rerep: 5%; KB-3-1 tox: inactive; KB-V1 cytotox: inconclusive

What do the screens show for `Cc1cc(N2CCCC2)ccc1NC(=O)COc1cccc(C(F)(F)F)c1`?
MCF10A rereplic: 13%; SW480 rerep: inconclusive; KB-3-1 tox: inactive; PINK1 expr mod: 5%; KB-V1 cytotox: inactive

What do the screens show for `CCC1(C2CCN(C(=O)c3ccccc3C(C)=O)CC2)NC(=O)N(CCc2scnc2C)C1=O` (centres undefined)?
PINK1 expr mod: 0%

How did COc1ccc(S(=O)(=O)N2CCOC2CNC(=O)C(=O)NCCN2CCOCC2)cc1 (centres undefined) do in these assays?
MCF10A rereplic: -1%; SW480 rerep: -4%; KB-3-1 tox: inactive; PINK1 expr mod: 2%; KB-V1 cytotox: inconclusive

Results for CCCCCC(=O)Nc1nc2ccccc2[nH]1 ?
MCF10A rereplic: 21%; SW480 rerep: inconclusive; KB-3-1 tox: 23µM*; PINK1 expr mod: inconclusive; KB-V1 cytotox: inconclusive

Results for CC(=O)Nc1nonc1-c1nnc(SCC(=O)Nc2c(C)cccc2C)n1-c1ccccc1 ?
KB-3-1 tox: inactive; PINK1 expr mod: -1%; KB-V1 cytotox: inactive

How did COc1ccc(-n2nc(C(=O)NCC(=O)Nc3cc(OC)c(OC)c(OC)c3)c3ccccc3c2=O)cc1Cl do in these assays?
MCF10A rereplic: 23µM*; SW480 rerep: 6%; KB-3-1 tox: inactive; PINK1 expr mod: 1%; KB-V1 cytotox: inactive

Results for COc1ccc2nc(NC(=O)C3CC(=O)N(c4ccc5c(c4)OCCO5)C3)sc2c1 (centres undefined) ?
MCF10A rereplic: 4%; SW480 rerep: -6%; KB-3-1 tox: inactive; PINK1 expr mod: 4%; KB-V1 cytotox: inactive

Results for Cc1c(C(=O)O)sc2nc(/C=C/c3cccc(F)c3)[nH]c(=O)c12 ?
MCF10A rereplic: 18µM*; SW480 rerep: -2%; KB-3-1 tox: inactive; PINK1 expr mod: 3%; KB-V1 cytotox: inactive

Results for CC1CCCCC1NC(=O)c1c(O)nc2ccccn2c1=O (centres undefined) ?
MCF10A rereplic: 2%; SW480 rerep: -266%; KB-3-1 tox: inconclusive; PINK1 expr mod: 4%; KB-V1 cytotox: inconclusive

Results for COc1cc(C(=O)Nc2nc(-c3cc(C)ccc3C)c(C)s2)ccc1OCC(=O)Nc1ccc(F)cc1 ?
MCF10A rereplic: inconclusive; SW480 rerep: -7%; KB-3-1 tox: inactive; PINK1 expr mod: 12%; KB-V1 cytotox: inconclusive

What do the screens show for `Cc1ccc(C)c(S(=O)(=O)N2CCCC2CNC(=O)C(=O)NCc2ccccc2C)c1` (centres undefined)?
MCF10A rereplic: -7%; SW480 rerep: 3.7µM*; KB-3-1 tox: inactive; PINK1 expr mod: -1%; KB-V1 cytotox: inactive

What do the screens show for `O=C1Nc2ccccc2/C1=C/c1cnc(-c2ccccc2)[nH]1`?
MCF10A rereplic: -3%; SW480 rerep: -22%; KB-3-1 tox: inactive; PINK1 expr mod: 45µM*; KB-V1 cytotox: inactive

Results for C[C@H]1CN([C@@H](C)CO)C(=O)CCCn2nncc2CO[C@@H]1CN(C)S(=O)(=O)c1cccc(F)c1 ?
KB-3-1 tox: inactive; PINK1 expr mod: 1%; KB-V1 cytotox: inactive

What do the screens show for `CCn1c(=O)[nH]c(=O)c2c(N)c(C(=O)c3ccccc3OC)sc21`?
MCF10A rereplic: 1%; SW480 rerep: -32%; KB-3-1 tox: inactive; PINK1 expr mod: -1%; KB-V1 cytotox: 23µM*

Results for COCCn1c(SCC(=O)NC2(C#N)CCCCC2)nc2ccccc2c1=O ?
MCF10A rereplic: -1%; SW480 rerep: 87%; KB-3-1 tox: inactive; PINK1 expr mod: 1%; KB-V1 cytotox: inactive

How did COc1cc(-c2ccc(Cl)cn2)cc2c1OCCN(C(=O)c1ccccc1-n1cccn1)C2 do in these assays?
PINK1 expr mod: 2%

How did O=C(Nc1ccc2cn[nH]c2c1)c1c(Cl)cccc1Cl do in these assays?
MCF10A rereplic: -5%; SW480 rerep: -6%; KB-3-1 tox: inactive; PINK1 expr mod: -1%; KB-V1 cytotox: inactive

Results for CCOc1ccc(/C=N/NC(=O)C(C)N(c2ccc(OC)cc2)S(C)(=O)=O)cc1 (centres undefined) ?
MCF10A rereplic: -7%; SW480 rerep: -4%; KB-3-1 tox: inactive; PINK1 expr mod: 0%[38.3 µM]; KB-V1 cytotox: inactive

How did O=C(C=Cc1ccccc1O)c1ccccc1O do in these assays?
MCF10A rereplic: inconclusive; SW480 rerep: inconclusive; KB-3-1 tox: inconclusive; PINK1 expr mod: -2%; KB-V1 cytotox: inconclusive

How did COc1ccc(C)cc1NC(C)C(=O)c1c[nH]c2ccccc12 (centres undefined) do in these assays?
KB-3-1 tox: inactive; PINK1 expr mod: -1%; KB-V1 cytotox: inactive

Results for O=C(N/N=C/c1ccc([N+](=O)[O-])cc1)c1ccc(COc2ccccc2-c2ccccc2)cc1 ?
MCF10A rereplic: -15%; SW480 rerep: -9%; KB-3-1 tox: inconclusive; PINK1 expr mod: -1%; KB-V1 cytotox: 16µM*

What do the screens show for `CC(=O)Nc1ccc(NC(=O)C2Cc3c(-c4cccc(C(C)=O)c4)ccnc3O2)cc1` (centres undefined)?
KB-3-1 tox: inactive; PINK1 expr mod: 2%; KB-V1 cytotox: inactive

How did O=C(Nc1ccc(Cl)cc1Cl)[C@@H]1CC=C[C@@H]2CCN(C3CCCCC3)C(=O)[C@@H]21 do in these assays?
KB-3-1 tox: inactive; KB-V1 cytotox: inactive

How did O=C(NCCc1ccccc1)c1ccc2nc(-c3ccco3)c(-c3ccco3)nc2c1 do in these assays?
MCF10A rereplic: 21µM*; SW480 rerep: inconclusive; KB-3-1 tox: inconclusive; PINK1 expr mod: -4%; KB-V1 cytotox: inconclusive

Screens deposited in PubChem BioAssay by National Center for Advancing Translational Sciences (NCATS).
